Bcl-xL primary = inhibitors of human Bcl-xL, primary screen, biochemical, fluorescence polarization, HTS; GST-Bcl-xL / FITC-Bim BH3 peptide fluorescence polarization; actives 0.7% (n = 320,000); Bcl-2-like protein 1 (Homo sapiens), Q07817; AID 2129, 2009; inhibition, % at 10.9 µM;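 active = inhibition above the mean of all tested compounds plus 3 SD, cutoff set per campaign, cut at about 30% in these data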;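 note: 0% = DMSO wells and 100% = unlabeled Bim-BH3 peptide competitor; inhibitors lower millipolarization by displacing the labeled peptide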
Target sequence (Q07817 whole entry, looked up): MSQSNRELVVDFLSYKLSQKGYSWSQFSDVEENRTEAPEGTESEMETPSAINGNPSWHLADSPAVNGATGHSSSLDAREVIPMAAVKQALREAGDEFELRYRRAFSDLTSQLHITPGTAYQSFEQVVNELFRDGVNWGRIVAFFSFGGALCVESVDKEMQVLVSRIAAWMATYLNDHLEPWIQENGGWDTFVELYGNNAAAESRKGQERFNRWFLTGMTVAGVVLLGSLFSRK
Bim-Mcl-1 = inhibitors of Bim peptide binding to Mcl-1, primary screen, biochemical, bead-based flow cytometry, multiplex; Bim peptide-Mcl-1 binding; inhibition, % at 10 µM; actives 0.1% (n = 190,000); AID 1009, 2008; in the data active = inhibition above about 40%;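 note: 0% = no compound tracer wells and 100% = peptide blocker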
GLD-1 RNA inh = GLD-1/TGE RNA complex disruptors, primary screen, biochemical, fluorescence polarization; Female germline-specific tumor suppressor gld-1 (Caenorhabditis elegans), Q17339; inhibition, % at 5.96 µM; purified GLD-1 + fluorescein TGE RNA; actives 0.44% (n = 320,000); AID 2280, 2010;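 active = percent inhibition above a per-plate cutoff, the plate mean of test compounds plus 3 SD, cut at about 30% in these data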;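 note: 0% = DMSO wells with GLD-1 and probe and 100% = wells lacking GLD-1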
Target sequence (Q17339 whole entry, looked up): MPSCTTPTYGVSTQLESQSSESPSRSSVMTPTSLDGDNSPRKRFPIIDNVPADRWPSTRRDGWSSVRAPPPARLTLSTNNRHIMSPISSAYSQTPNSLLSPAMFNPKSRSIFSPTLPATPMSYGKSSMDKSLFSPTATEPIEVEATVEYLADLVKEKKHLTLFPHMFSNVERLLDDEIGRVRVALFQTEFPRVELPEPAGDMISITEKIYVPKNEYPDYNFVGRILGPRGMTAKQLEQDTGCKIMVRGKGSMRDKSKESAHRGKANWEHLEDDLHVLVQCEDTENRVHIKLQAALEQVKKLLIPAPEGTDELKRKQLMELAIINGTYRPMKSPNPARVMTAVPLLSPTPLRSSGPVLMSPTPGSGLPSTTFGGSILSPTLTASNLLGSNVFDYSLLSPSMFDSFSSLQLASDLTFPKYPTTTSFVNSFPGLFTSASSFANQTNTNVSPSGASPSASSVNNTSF
MCL1 BIM primary = inhibitors of MCL1 binding to BIM-BH3, primary screen, biochemical, fluorescence polarization. GST-MCL1 / FITC-Bim-BH3 fluorescence polarization. inhibition, % at 10.9 µM. actives 0.68% (n = 320,000). Induced myeloid leukemia cell differentiation protein Mcl-1 (Homo sapiens), Q07820;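 active = inhibition above the mean inhibition of all tested compounds plus 3 SD, set per campaign, cut at about 40% in these data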;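 note: 0% = DMSO wells and 100% = unlabeled Bim-BH3 peptide control; higher means more loss of mP so more displacement of Bim peptide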
Mcl1-Bid inh = Mcl-1/Bid binding inhibitors, primary screen, biochemical, TR-FRET, 1536-well. Induced myeloid leukemia cell differentiation protein Mcl-1 (Homo sapiens), Q07820. TR-FRET Mcl-1/Bid-Dy647 peptide binding. actives 0.97% (n = 220,000). inhibition, % at 21.7 µM. AID 1021, 2008;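 active = compounds that cut the binding signal by more than half at the single screening dose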;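 note: His-tagged Mcl-1 with europium anti-His antibody binding Bid BH3 peptide; 0% = Mcl-1 plus peptide wells and 100% = peptide-only wells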
Mcl1 Noxa PPI = Mcl-1/Noxa binding inhibitors, primary screen, biochemical, TR-FRET, 1536-well; TR-FRET Mcl-1/Noxa peptide binding, 2 h; actives 1.5% (n = 220,000); Induced myeloid leukemia cell differentiation protein Mcl-1 (Homo sapiens), Q07820; inhibition, % at 21.7 µM; AID 1022, 2008;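 active = compounds that cut the protein-peptide binding signal by more than 50% relative to plate controls in a single-dose test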;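 note: His-tagged Mcl-1 with rhodamine Noxa BH3 peptide and terbium anti-His antibody; 0% = Mcl-1 plus Noxa peptide wells and 100% = peptide-only wells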
Active calls of the source: *; . = no result given. Most compounds without a hit are left out; they make up all but 2.3% or so of the library.

SMILES	Bcl-xL primary	Bim-Mcl-1	GLD-1 RNA inh	MCL1 BIM primary	Mcl1-Bid inh	Mcl1 Noxa PPI
COC(=O)c1sc2ccccc2c1N	4.2	-4.0	-9.6	3.7	-24.2	10.1
Cc1ccc(S(=O)(=O)CCSc2cccc(C(=O)Nc3ccccc3C(=O)O)c2)cc1	14.6	-1.0	-3.0	22.1	-9.9	68.3*
CC(C)=C1C(=O)NN(c2cccc(Cl)c2)C1=O	4.5	-7.0	4.2	-14.2	-38.2	19.3
CCC(C)(C)n1nnnc1CN(Cc1cccs1)Cc1cc2cc(OC)ccc2[nH]c1=O	2.4	3.0	6.7	4.8	0.4	10.3
CCn1cc(C(=O)O)c(=O)c2cc(F)c(N/N=C/c3ccccc3[N+](=O)[O-])cc21	6.8	8.0	1.7	-2.4	62.0*	55.1*
COc1ccc(C2(C(=O)Nc3ccc(C(=O)O)cc3)CCOCC2)cc1	6.2	0.0	4.2	-1.7	59.1*	-4.8
O=C(NN1CCN(Cc2ccccc2Cl)CC1)c1ccc(Br)cc1	4.1	-1.0	2.3	-2.2	-22.8	20.5
Cc1ccc(Cn2c(=N)c(C(=O)NCc3ccco3)cc3c(=O)n4ccccc4nc32)cc1	14.7	-1.0	-0.9	22.2	3.1	79.7*
CCCCOc1ccc(C(=O)N/C(=C\c2cccc([N+](=O)[O-])c2)C(=O)OCCC)cc1	5.7	0.0	13.0	10.1	-26.7	1.8
C=CCOC(=O)/C(=C/c1ccco1)NC(=O)/C=C/c1ccccc1	-1.3	.	2.2	7.5	88.8*	-19.5
Cc1cccc(CN2C(=O)NC(c3ccccc3)(c3ccccc3)C2=O)c1	0.2	.	10.2	-7.7	.	.
COC(=O)CSc1nc(-c2ccc(C)cc2)c2c(c1C#N)CCCC2	7.4	-6.0	-3.9	-2.7	61.5*	-17.2
O=C(CCCN1C(=O)c2cccc3cccc(c23)C1=O)N1CCN(c2ccccc2O)CC1	7.5	-4.0	8.2	0.2	-22.3	55.1*
CCOc1ccc(NC(=O)CNC(=O)c2ccc([N+](=O)[O-])cc2)cc1	4.3	-2.0	4.3	1.0	-27.4	-1.5
CC(C)=C1C(=O)NN(c2ccc(C)c(Cl)c2)C1=O	3.0	45.0*	3.8	1.3	-20.2	-12.8
O=C(COCC(=O)NCc1ccccc1)NCc1ccccc1	-0.4	49.0*	5.4	-2.4	-18.6	3.8
CC(C)N(Cc1ccccc1)C(=O)COC(=O)c1cc[n+]([O-])cc1	.	.	0.5	.	.	.
CCc1ccc2oc(C(=O)NCC(c3ccc(OC)cc3)N3CCCCC3)c(C)c2c1 (centres undefined)	6.4	.	6.1	8.6	.	.
Cc1ccc(NC(=O)CCC(=O)c2cccs2)cc1	5.7	-5.0	3.6	1.8	-9.9	12.2
CCCCc1nnc2c(N(C)S(=O)(=O)c3ccccc3)nc3ccccc3n12	0.8	.	-1.9	-0.5	55.1*	19.1
O=C(COc1ccc2ccccc2c1Br)NC(=S)Nc1cccc(CO)c1	-1.5	-4.0	3.8	-0.1	52.2*	5.0
CCOc1cc(/C=C(\C#N)c2[nH]nc(N)c2C#N)ccc1O	9.2	16.0	-28.8	-1.4	-56.1	77.5*
CC1(C)Cc2cccc(OCC(=O)OCC(=O)Nc3ccccc3)c2O1	-7.6	.	0.3	1.2	.	.
O=C1CCC/C(=N/NC(=O)c2sc3ccccc3c2Cl)C1	1.9	.	103.0*	-31.9	-202.2	-51.2
COc1ccc(/C=N/n2c(N)nc(-c3ccccc3)c2-c2ccccc2)cc1	2.0	-3.0	0.8	0.3	56.5*	48.3
SMILES	Bcl-xL primary	Bim-Mcl-1	GLD-1 RNA inh	MCL1 BIM primary	Mcl1-Bid inh	Mcl1 Noxa PPI
CCN=c1scc(C)n1/N=C/c1cc(Br)c(O)c(Br)c1	7.2	-1.0	4.8	11.7	-3.6	72.7*
O=[N+]([O-])c1cc(CN2CCOCC2)c2cccnc2c1O	.	-1.0	.	.	-16.1	94.4*
Cc1ccccc1-c1nnc(CN2CCN(C(=O)c3ccco3)CC2)o1	0.7	.	-5.6	3.3	.	.
C=CCn1c(SCC(=O)NCC2CCCO2)nc2sc(CC)cc2c1=O (centres undefined)	.	.	8.5	.	.	.
c1ccc2cc3[nH]c(CN4CCOCC4)nc3cc2c1	0.4	-3.0	-1.9	-1.6	-1.3	9.9
FC(F)(F)c1cccc(N2CCN(Cc3cccnc3)CC2)c1	1.9	-1.0	1.5	-6.9	36.8	28.3
O=c1cc(CO)oc(C(Nc2ccccn2)c2ccccc2F)c1O (centres undefined)	-1.9	.	7.7	19.4	.	.
CC1(NC(=O)CC(c2ccccc2)(c2ccccc2)c2ccccc2)CCN(CCCc2ccccc2)C1=O (centres undefined)	0.0	.	5.0	-7.7	.	.
COc1cc(Cl)c(C)cc1NC(=O)CCCn1c(=O)oc2ccccc21	0.4	-1.0	-6.0	0.2	95.3*	25.5
O=c1n(S(=O)(=O)c2cccc3cccnc23)c2ccccc2n1S(=O)(=O)c1cccc2cccnc12	2.4	-6.0	-1.4	-1.1	91.4*	9.7
O=C(Cc1cccs1)NCc1cccc(F)c1	3.8	-4.0	-6.3	7.1	4.0	-5.2
CN(C)c1ccc(/C=C/c2ccc3c4ccccc4ccc3[n+]2-c2ccccc2)cc1	.	0.0	.	.	-61.4	84.2*
CCSc1ccc(-c2nn(-c3ccccc3)cc2/C=C(/C#N)C(=O)NC)cc1	-0.1	-7.0	-1.0	-3.2	-10.5	7.4
CCn1c2ccccc2c2cc(NC(=O)CN3CCCC3)ccc21	7.3	.	-6.7	8.7	.	.
CCOc1cc(/C=N/Nc2nc(-c3cccs3)c(NC(C)=O)s2)ccc1O	1.6	.	-8.2	3.9	-81.5	101.4*
c1ccc(Nc2cccc(Nc3ccccc3)c2)cc1	5.7	-6.0	-2.8	5.2	20.5	88.0*
CCNCC(=O)N1c2ccccc2CCc2ccc(NC(=O)OC(C)C)cc21	-0.8	.	-5.3	0.0	.	.

High-throughput results from PubChem BioAssay.
